Shown is part of a subset that was picked to be rich in hits.
Pf Dd2 inh: inhibitors of Plasmodium falciparum Dd2 growth; P. falciparum Dd2 growth, SYBR Green, 72 h; Potency, µM (doses to about 28.9 µM), for inactives: at the top dose activity, negative = inhibition, hits mostly inhibitors; 120,000 tested, 4.3% active; AID 1347417; active = well fitted inhibition curve with a large enough effect;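 note: plate controls were DMSO vehicle for no effect and reference drug for full effect; nearly all actives have a fitted effect of over 65% in size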
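Readout: SYBR Green fluorescence, 485 nm excitation, 535 nm emission, after ~16 h lysis at 37C. Before that, Dd2-infected red cells (2.5% hematocrit) grew 72 h with compound, 29 uM top final concentration.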
Active calls of the source: *; [ ] = another dose, or the depositor's remark. Potency is the fitted concentration of half-maximal effect.

Results for O=C(c1ccc(=O)[nH]c1)N1C[C@@H](CN2CCCC2)[C@@H](CO)C1 ?
Pf Dd2 inh: 0%

How did COc1ccc(CNC(=O)[C@@H]2COCC(=O)N2Cc2ccc(OC)c(OC)c2)cc1 do in these assays?
Pf Dd2 inh: 23%

How did CC(C)(C)C(=O)N1CCc2nc(-c3ccccc3)nc(-c3ccc(Cl)cc3)c2C1 do in these assays?
Pf Dd2 inh: 5µM*

What do the screens show for `COCCCn1c(C)cnc1C1CCNC1` (configuration not stated)?
Pf Dd2 inh: 16%

How did O=C(Cc1ccc(Cl)cc1)Nc1ccc2oc(-c3ccccc3F)nc2c1 do in these assays?
Pf Dd2 inh: inactive

Results for Cc1nc(-c2ccccc2)cc([C@H]2CN3CC[C@H]2C[C@@H]3CNC(=O)CCCC(=O)O)n1 ?
Pf Dd2 inh: 20%[44.1 µM]

How did Cc1ccc(CN2C(=O)OC(c3cccc(NC(=O)C(C)C)c3)C2C(=O)NCc2ccco2)cc1 (configuration not stated) do in these assays?
Pf Dd2 inh: inactive

What do the screens show for `C=CCNC(=O)C[C@@H]1CCN(C(=O)c2ccnc(Cl)c2)C[C@@H]1CC`?
Pf Dd2 inh: 16%[44.1 µM]

Results for Cc1ccc(CNC(=O)CCC(=O)N2CCSc3ccccc32)cc1 ?
Pf Dd2 inh: -8%

Results for Cc1ncoc1C(=O)N1CCC(C2CCN(Cc3cccc(F)c3F)CC2)C1 (configuration not stated) ?
Pf Dd2 inh: -20%

What do the screens show for `CCN(CC)c1cc(C)c2cc(NC(=O)/C=C/c3ccccc3Cl)ccc2n1`?
Pf Dd2 inh: 10µM*

What do the screens show for `CC(C)NC(=O)C[C@@H]1C[C@H]2O[C@H](CN(C)C)[C@@H](O)[C@H]2O1`?
Pf Dd2 inh: 37%[44.1 µM]

Results for CCOC(=O)c1cc(-c2ccc(C)cc2)n(CC(=O)Nc2ccc(OC)c(Cl)c2)c1C ?
Pf Dd2 inh: 0%

Results for COCCOc1ccc2c(n1)CCN(C(=O)Cc1cccc(OC)c1)C2 ?
Pf Dd2 inh: -24%

Results for O=c1c(S(=O)(=O)c2cccc(Cl)c2)cn(Cc2ccccc2)c2cc(N3CCCCC3)c(F)cc12 ?
Pf Dd2 inh: inactive

Results for N#Cc1cc2c(=O)n3ccccc3nc2n(-c2nnc(SCc3ccccc3)s2)c1=O ?
Pf Dd2 inh: inactive

What do the screens show for `N#Cc1ccccc1CN1CCCCCCNC(=O)[C@@H]2CCC[C@@H]21`?
Pf Dd2 inh: 2.8µM*

Results for Cc1cccc(-c2ccc3c(c2)C(=O)N2CC[C@H](N)[C@H]2C(=O)N3)c1C ?
Pf Dd2 inh: -8%[44.1 µM]

Results for COc1ccc(-c2cc([C@H]3CN4CC[C@H]3C[C@@H]4CNC(=O)c3ccco3)n(C)n2)cc1OC ?
Pf Dd2 inh: inactive

Results for CCN1CCN(C(=O)c2cc(-c3ccccc3)cn2C)CC1 ?
Pf Dd2 inh: 2%

What do the screens show for `COc1cc(OC)c(N(C)C(=O)CSc2c3c(nc4ccc(Cl)cc24)CCCC3)cc1Cl`?
Pf Dd2 inh: 11µM*

Results for C=Cc1cccc(CN2CCCC3(CCNC3)C2)c1 (configuration not stated) ?
Pf Dd2 inh: 10µM*

Results for O=C(Cn1nc2n(c1=O)CCCC2)N1CCN(c2ccc(F)cc2)CC1 ?
Pf Dd2 inh: 15%

Results for COc1ccc(-c2noc(CSc3nnc(C)n3-c3ccc(C)cc3)n2)cc1OC ?
Pf Dd2 inh: -10%

Results for CN1CCCN(C[C@@H]2CN(Cc3cccc(CCN)c3)C[C@@H]2CO)CC1 ?
Pf Dd2 inh: 11%

How did O=C(OCc1ccccc1)N1CCCC2(C1)C(=NC1CCCC1)NC(=O)N2c1cc(F)cc(F)c1 (configuration not stated) do in these assays?
Pf Dd2 inh: -28%

Results for Cc1cccc(N2CCN(C(c3ccc(F)cc3)c3nnc(-c4ccccc4)o3)CC2)c1C (configuration not stated) ?
Pf Dd2 inh: 11µM*

How did CCC1CN(C(=O)N2CCC(C(=O)NCCCc3ccccc3)CC2)c2cc(C)ccc2O1 (configuration not stated) do in these assays?
Pf Dd2 inh: inactive

What do the screens show for `CCOc1ccc2c(n1)CCN(C(=O)Cc1ccc(F)cc1)C2`?
Pf Dd2 inh: -17%

Results for Cc1ccccc1-c1cnc2[nH]cc(CC(=O)NCc3ccco3)c2c1 ?
Pf Dd2 inh: -7%[44.1 µM]

What do the screens show for `O=C(c1ccccc1OCC1CCCN(Cc2ccc(O)c(F)c2)C1)N1CCCCC1` (configuration not stated)?
Pf Dd2 inh: -24%

How did Cc1ccccc1N1CCCN(Cc2cccc(CCN)c2)CC1 do in these assays?
Pf Dd2 inh: 8.9µM*

What do the screens show for `COc1ccc2nc(C[C@@H]3C[C@@H](C(C)C)[C@H](CNCc4ccccn4)C=C3C)[nH]c2c1`?
Pf Dd2 inh: 0.63µM*

What do the screens show for `CC(=O)NC1(C)CCN(Cc2cccc(-c3cccc4ncccc34)c2)C1` (configuration not stated)?
Pf Dd2 inh: inactive

How did COc1cccc(-c2cc(C3CCN(C(=O)c4ccc(Br)cc4)CC3)[nH]n2)c1 do in these assays?
Pf Dd2 inh: inactive

Results for Fc1ccc(CN2CCCC3(CC(c4cccc(C(F)(F)F)c4)=NO3)C2)cc1 (configuration not stated) ?
Pf Dd2 inh: -16%

How did CCOC(=O)c1[nH]c2c(c1Cc1ccccc1)C(=O)CC(c1ccc(Cl)cc1)C2 (configuration not stated) do in these assays?
Pf Dd2 inh: 10µM*

How did CC(C)(C)CN1CCC2(Cc3ccccc3CNC2=O)C1 (configuration not stated) do in these assays?
Pf Dd2 inh: -25%[44.1 µM]

What do the screens show for `CC(=O)N(C)Cc1cccc(C(F)(F)F)c1`?
Pf Dd2 inh: -6%[44.1 µM]

Results for Cc1csc(NC(=O)c2nc3c(o2)CCN(Cc2cc(F)ccc2F)CC3)n1 ?
Pf Dd2 inh: -15%[44.1 µM]

Results for COC[C@@H]1CN(C(=O)c2ccc3[nH]ccc3c2)C[C@H]1c1ccncc1 ?
Pf Dd2 inh: -9%

Results for CCN(CC)CCCNC(=O)c1ccc2c(Cl)c3c(nc2c1)CCCC3 ?
Pf Dd2 inh: 11µM*

What do the screens show for `CC1(C(=O)NCc2ccc3c(c2)OCO3)CCCCC(=O)N1` (configuration not stated)?
Pf Dd2 inh: -16%

How did Cc1ccc(C)c(NC(=O)CSc2nc(-c3ccccc3)c(C#N)c(=O)[nH]2)c1 do in these assays?
Pf Dd2 inh: 21%

Results for O=C1CCC2(CCCO2)CCN1Cc1ccc(F)cc1 (configuration not stated) ?
Pf Dd2 inh: -20%

How did CCNC(=O)N(C1CC1)C1CCOC2(CCN(C(=O)c3ccc4nc[nH]c4c3)CC2)C1 (configuration not stated) do in these assays?
Pf Dd2 inh: -21%

How did CC(C)Oc1ccc(CN2CCC(CO)(CN3CCCC3)CC2)cc1Cl do in these assays?
Pf Dd2 inh: 13µM*

Results for CC(C)N1C(=O)C2(CCCC2)C1C(=O)N1CCN(c2ncccn2)CC1 (configuration not stated) ?
Pf Dd2 inh: 13%

Results for COc1ccc(-c2ccc(C(=O)N[C@@H]3COCC[C@H]3OC)o2)cc1 ?
Pf Dd2 inh: -13%

How did COc1ccc2[nH]c3c(c2c1)CCN(C)C31CCN(C(=O)c2cc(C)[nH]n2)CC1 do in these assays?
Pf Dd2 inh: inactive

Results for CCOc1ccc(-c2cccc3c2CCNC3)cc1C(N)=O ?
Pf Dd2 inh: -4%

Screening results (PubChem)
